Results on 42 sequences are retold here after article PMC10726135, “HNF4α isoforms regulate the circadian balance between carbohydrate and lipid metabolism in the liver”.

In all, about 18,000 sequences were measured (“log2 normalized intensity”: median about 0.36, highest 2% from about 7.3 on). The sample holds the highest values, similar sequences and a random draw of the others, so the mix is not that of the screen.

This assay deals with T1, HNF4alpha8 (COS-7 nuclear extract) (Homo sapiens, UniProt P41235-5 1-452).
T1 sequence: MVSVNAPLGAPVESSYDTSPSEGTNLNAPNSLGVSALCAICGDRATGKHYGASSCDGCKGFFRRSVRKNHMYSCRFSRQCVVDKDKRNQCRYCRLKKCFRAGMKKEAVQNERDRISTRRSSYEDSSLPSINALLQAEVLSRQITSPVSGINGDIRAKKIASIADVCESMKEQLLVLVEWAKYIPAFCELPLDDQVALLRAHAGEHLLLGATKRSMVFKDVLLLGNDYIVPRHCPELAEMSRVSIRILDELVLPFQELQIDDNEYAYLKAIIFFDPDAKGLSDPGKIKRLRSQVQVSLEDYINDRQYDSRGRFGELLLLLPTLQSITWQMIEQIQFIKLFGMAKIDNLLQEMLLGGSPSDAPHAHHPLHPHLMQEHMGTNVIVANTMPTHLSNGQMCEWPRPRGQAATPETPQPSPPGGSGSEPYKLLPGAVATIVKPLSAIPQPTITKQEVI
The assay is described as follows: protein-binding microarray; COS-7 nuclear extract on double-stranded Agilent 4x180k PBM; binding buffer, salt, pH and temperature not given in the material; high values mean tight binding. The note with it: chain copies: 2; label: 3' end of strand 1 on the slide; dsDNA, one strand shown. The gist of the method: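 The binding signal is Agilent software's gProcessedSignal after background correction and normalization. Arrays were a custom Agilent SurePrint G3 4x180k design of double-stranded ~60-nt oligonucleotides with ~44,000 test sequences in quadruplicate, probed with nuclear extracts of COS-7 cells transiently expressing a human HNF4α isoform. Scans were made at 2-µm resolution on an Agilent G2565CA scanner.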
On to “AAAGGTCATCGCACCGGCAGGGGAGAACTTGCCTAGGGAGATTAGAGTATCGGTCGA”, for which the binding signal was 1.24 log2 normalized intensity.
As for “GTTGGTTTCTGGGATTTGTACAAGTGATTGGCCTAGGGAGATTAGAGTATCGGTCGA”, the figure is 1.63 log2 normalized intensity; as for “GACCTGTCTTCCTGGTGACCTTTGTTTGGTGCCTAGGGAGATTAGAGTATCGGTCGA”, 5.66 log2 normalized intensity.
For “CTGGAAATGTTTGTAGGGACTTTGACCCCTGCCTAGGGAGATTAGAGTATCGGTCGA” the value was 10.4 log2 normalized intensity; for “AAGGGTCAATGTGATCAGGTGTGGGCATTAGCCTAGGGAGATTAGAGTATCGGTCGA”, 1.3 log2 normalized intensity.
As for “TATCAGCTCTCCGTGGACTTTGCCCCCTACGCCTAGGGAGATTAGAGTATCGGTCGA”, the figure is 11.3 log2 normalized intensity.
Take “CTTTGAAATGTCCTGAGTGATTGTAGTGTCGCCTAGGGAGATTAGAGTATCGGTCGA”: the binding signal was 1.86 log2 normalized intensity.
Consider “GAGACTTTGGACTTTGGACTTGGGACTTTCGCCTAGGGAGATTAGAGTATCGGTCGA”, for which the binding signal amounted to 9.81 log2 normalized intensity.
As for “TTTGCTCACTGTAACCTTTGCCCCCCAAGTGCCTAGGGAGATTAGAGTATCGGTCGA”, the figure is 9.22 log2 normalized intensity; as for “ACTACATTTCCAAGACCTCTTTGCGGATAGGCCTAGGGAGATTAGAGTATCGGTCGA”, -0.337 log2 normalized intensity; as for “CTAATGGAGAGGATGGGGACAAAGGTCAAGGCCTAGGGAGATTAGAGTATCGGTCGA”, 8.12 log2 normalized intensity.
For “ATGGGATGACCTTTGAGCAATAGGAAATGGGCCTAGGGAGATTAGAGTATCGGTCGA” the value was 4.79 log2 normalized intensity; for “TGGCATCCCTGTGGTATTTGCTCTGTCATCGCCTAGGGAGATTAGAGTATCGGTCGA”, 1.39 log2 normalized intensity.
“TTCATTGCACTTTGCCCTCTCTTCAGCACCGCCTAGGGAGATTAGAGTATCGGTCGA”: the binding signal worked out at 6.34 log2 normalized intensity.
As for “AATTCCAGTTTGGACTTTGATCCTGATGACGCCTAGGGAGATTAGAGTATCGGTCGA”, the figure is 10 log2 normalized intensity; as for “ACCATTAACCCTACAGTCCTGCCACATCCCGCCTAGGGAGATTAGAGTATCGGTCGA”, -0.385 log2 normalized intensity.
As for “TGATTATTTGTGAAGGCATTATTGGTGAAAGCCTAGGGAGATTAGAGTATCGGTCGA”, the figure is 0.974 log2 normalized intensity; as for “ACATCTTGATTTAGCCCAGTGAGACCCATTGCCTAGGGAGATTAGAGTATCGGTCGA”, 0.922 log2 normalized intensity.
For “AGAGGGGGTTTGTTTTTTGCCCTTTGTACCGCCTAGGGAGATTAGAGTATCGGTCGA” the value was 8.63 log2 normalized intensity; for “GGGGAGGTGGGAAAAGAAATGTAGTGACAGGCCTAGGGAGATTAGAGTATCGGTCGA”, -0.392 log2 normalized intensity; for “CACTTGTAGGCCTGTGTGCATGGAGTGCACGCCTAGGGAGATTAGAGTATCGGTCGA”, 0.798 log2 normalized intensity.
In the case of “ATGGTTAAGGTGAAAGTCCGACTTTTAAGAGCCTAGGGAGATTAGAGTATCGGTCGA”, the binding signal amounted to 4.06 log2 normalized intensity.
For “ACTGCTTACCCTGCAGTGTGACCTTTGCCTGCCTAGGGAGATTAGAGTATCGGTCGA” the value was 8.52 log2 normalized intensity.
As for “TGTGACAGAAGTCATGTCTCATTGCCCCTTGCCTAGGGAGATTAGAGTATCGGTCGA”, the figure is 4.58 log2 normalized intensity; as for “TTGTTTACTCATGTGGTCCTAAGACTAACCGCCTAGGGAGATTAGAGTATCGGTCGA”, 0.432 log2 normalized intensity.
For “CTTATCTACTTTAAGATTTGACCCTTGGCCGCCTAGGGAGATTAGAGTATCGGTCGA”, the binding signal is 7.78 log2 normalized intensity.
Turning to “TATCTTCTTTCAGTGTTGACCTTTGAACATGCCTAGGGAGATTAGAGTATCGGTCGA”, the binding signal is 9.23 log2 normalized intensity.
“AGTCCAAAGGTCAGCCGGGGAAGGTGCAGGGCCTAGGGAGATTAGAGTATCGGTCGA”: the binding signal was found to be 5.55 log2 normalized intensity.
For “TAGTTAGAGTCACTGATAAGTCTGCTTGCCGCCTAGGGAGATTAGAGTATCGGTCGA” the value was -0.858 log2 normalized intensity; for “TCTGCTTGCCATTAATGAAAACTGCACTTCGCCTAGGGAGATTAGAGTATCGGTCGA”, 2.38 log2 normalized intensity.
As for “GCCTCTTTATCTCCTCCCCTTGAGACTTTAGCCTAGGGAGATTAGAGTATCGGTCGA”, the figure is 2.97 log2 normalized intensity; as for “CTCTAACCACTTTGAAATAGTGACCTCTGCGCCTAGGGAGATTAGAGTATCGGTCGA”, 5.01 log2 normalized intensity; as for “ATAGTTCAGCCATCAGGTAACATATTGTCCGCCTAGGGAGATTAGAGTATCGGTCGA”, 1.18 log2 normalized intensity.
As for “TAATTCTTCTTTGAAAGTTTGGTGGACTTTGCCTAGGGAGATTAGAGTATCGGTCGA”, the figure is 6.91 log2 normalized intensity.
“GGAGCAGAGCGATCAAAGGTCACAGAGACCGCCTAGGGAGATTAGAGTATCGGTCGA”: the binding signal is 6.2 log2 normalized intensity.
As for “AGATAAGACAAGCTCTGTTTGTTTTGTTACGCCTAGGGAGATTAGAGTATCGGTCGA”, the figure is 1.26 log2 normalized intensity.
For “AAAATACCTGGAAGTATTTATTGAGCACACGCCTAGGGAGATTAGAGTATCGGTCGA” the value was -0.121 log2 normalized intensity; for “GATTTTCAGGTTCCCCAGTGAGGATGTGTGGCCTAGGGAGATTAGAGTATCGGTCGA”, 1.53 log2 normalized intensity; for “AAACGCTGAAGTCTCAAAGTTCACCACTTTGCCTAGGGAGATTAGAGTATCGGTCGA”, 3.3 log2 normalized intensity.
For “GCTAGACTTGGACCAGCTTTTGGAAGGACTGCCTAGGGAGATTAGAGTATCGGTCGA” the value was 0.0118 log2 normalized intensity; for “AGACTTTTTTTTTCTTAATTGCCCTTTGCCGCCTAGGGAGATTAGAGTATCGGTCGA”, 5.04 log2 normalized intensity.
Consider “GGGCGTGTGTTAGACTTTGGACCTGGCCTGGCCTAGGGAGATTAGAGTATCGGTCGA”, for which the binding signal was found to be 7.98 log2 normalized intensity.
